Screening data: PubChem, Broad Institute
T cruzi growth-1: blocks T. cruzi growth in NIH3T3 culture | T. cruzi beta-gal in NIH3T3, GalScreen luminescence, 90 h | inhibition, % at 8.34 µM | actives 5.9% (n = 77,000);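 active = mean inhibition above about 93%, with at least 55% of replicates each passing it, limit read from the data, passing the limit was not always enough; inconclusive = only one of those two conditions holds; inactive = neither condition holds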
Pf Dd2 growth: blocks growth of Plasmodium falciparum Dd2 parasites | activity change, % at 10 µM | actives 2.3% (n = 94,000) | P. falciparum Dd2 growth, SYBR Green, 72 h; hits give low values | AID 1159554; in the data active = activity change below about -80%; inconclusive = no clear call, values can overlap the other calls
C diff growth: C. difficile growth inhibition; Clostridium difficile clinical isolate growth, OD600, 24 h; hits give low values; growth activity, negative = inhibition, % at 16 µg/mL (by protocol); actives 0.25% (n = 86,000); AID 1259249;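 active = mean growth activity at or below -80% and every replicate also at or below -80%; inconclusive = mean at or below -80% but some replicate above -80%; inactive = mean growth activity above -80%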
T cruzi growth-2: inhibitors of T. cruzi proliferation | shares compounds with T cruzi growth-1 | T. cruzi beta-gal in NIH3T3, GalScreen luminescence, 90 h | inhibition, % at 8.35 µM | actives 72% (n = 5,600) | AID 651739;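 active = mean replicate inhibition above about 95% and at least 55% of replicates individually reaching it, limit read from the data; inconclusive = only one of the two criteria is met; inactive = neither criterion is met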
T cruzi growth-3: Trypanosoma cruzi proliferation inhibition | shares compounds with T cruzi growth-1 | T. cruzi beta-gal in NIH3T3, GalScreen luminescence, 90 h | inhibition, % at 2.09 µM | actives 21% (n = 5,600) | AID 651740;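 active = mean inhibition above about 95%, with at least 55% of replicates also reaching it, limit read from the data; inconclusive = meets just one of the two conditions; inactive = meets neither condition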
NIH3T3 tox: NIH/3T3 (mouse) viability loss. shares compounds with T cruzi growth-1. NIH/3T3 viability, CellTiter-Glo ATP luminescence, 90 h. cytotoxicity (signal decrease), % at 8.35 µM. actives 14% (n = 5,600). AID 651742;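 active = mean signal decrease across replicates above about 35% based on untreated-well scatter, with enough replicates individually passing, limit read from the data; inconclusive = no rule stated though some were filed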
NIH3T3 tox 2: kills mouse NIH/3T3 fibroblasts. inhibition, % at 24.9 µM. NIH/3T3 viability, CellTiter-Glo ATP luminescence, 90 h. actives 56% (n = 5,600). AID 651744. shares compounds with T cruzi growth-1;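 active = mean loss of cell viability signal at or above a set limit, and enough replicates individually reaching it; inconclusive = meets only the mean limit or only the replicate share; inactive = meets neither condition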
Large screens that a line does not name were inactive (follow-up assays come after a bar, where shown). In the library only some 6.8% were active in any assay of this set; here they are far more common.

COC(=O)[C@@H]1[C@@H](CO)[C@@H]2Cn3c(ccc(-c4cccc(F)c4)c3=O)[C@@H]2N1Cc1ccccn1	none
O=C(NCCCN1CCOCC1)[C@H]1[C@H](CO)[C@H]2Cn3c(ccc(C4=CCCCC4)c3=O)[C@@H]1N2	none (no result: Pf Dd2 growth)
COc1ccccc1C#Cc1ccc2c(c1)O[C@H](CN(C)C)[C@@H](C)CN([C@@H](C)CO)S2(=O)=O	none (no result: T cruzi growth-1)
C[C@H](CO)N1C[C@H](C)[C@@H](CN(C)C(=O)Nc2cccc3ccccc23)OCCCC[C@H](C)Oc2ccc(NC(=O)CCC(F)(F)F)cc2C1=O	none
C[C@@H]1CN([C@H](C)CO)C(=O)c2cc(NC(=O)Nc3ccc(F)cc3)ccc2O[C@H]1CN(C)S(=O)(=O)c1ccc(F)cc1	none
C[C@@H]1CCCCO[C@H](CN(C)S(=O)(=O)c2ccccc2)[C@@H](C)CN([C@@H](C)CO)C(=O)c2cc(NC(=O)Nc3ccc(F)cc3)ccc2O1	T cruzi growth-1 106.1 | T cruzi growth-2 107.5 | T cruzi growth-3 inactive | NIH3T3 tox inactive | NIH3T3 tox 2 35.6
O=C(c1ccccn1)N1CC(=O)N2[C@H](CO)[C@@H](c3ccc(C#Cc4ccccc4)cc3)[C@@H]2C1	none (no result: T cruzi growth-1)
C[C@@H]1CN([C@H](C)CO)C(=O)c2cccc(NS(=O)(=O)c3cccs3)c2O[C@H]1CN(C)S(=O)(=O)c1ccc(F)cc1	none
C[C@H](CO)N1C[C@H](C)[C@H](CN(C)C(=O)c2cnccn2)Oc2ncc(-c3ccccc3F)cc2C1=O	none (no result: T cruzi growth-1)
C[C@H]1CN([C@@H](C)CO)C(=O)c2cc(NC(=O)C3CC3)ccc2O[C@@H]1CN(C)C(=O)Nc1cccc2ccccc12	none
CCCC#Cc1ccc([C@@H]2[C@H](C#N)N(C(=O)C3CCCC3)[C@H]2CO)cc1	T cruzi growth-1 99 | T cruzi growth-2 98 | T cruzi growth-3 106 | NIH3T3 tox inactive | NIH3T3 tox 2 78
COCC#Cc1ccc2c(c1)O[C@H](CN(C)S(=O)(=O)c1cccc(OC)c1)[C@H](C)CN([C@H](C)CO)S2(=O)=O	none
C[C@H](CO)N1C[C@H](C)[C@H](CN(C)C(=O)Nc2ccc(C(F)(F)F)cc2)Oc2ncc(Br)cc2C1=O	none
C[C@@H]1CCCCO[C@@H](CN(C)Cc2ccncc2)[C@@H](C)CN([C@@H](C)CO)C(=O)c2cc(NC(=O)Nc3cccc4ccccc34)ccc2O1	none
C[C@@H]1CCCCO[C@H](CN(C)S(=O)(=O)c2ccccc2)[C@H](C)CN([C@@H](C)CO)C(=O)c2cc(NC(=O)Nc3ccc(C(F)(F)F)cc3)ccc2O1	T cruzi growth-1 107, Pf Dd2 growth inconclusive | T cruzi growth-2 96 | T cruzi growth-3 111 | NIH3T3 tox inactive | NIH3T3 tox 2 inactive
COc1ccc(NC(=O)Nc2ccc3c(c2)C(=O)N([C@@H](C)CO)C[C@H](C)[C@H](CN(C)Cc2ccc4c(c2)OCO4)OCCCC[C@H](C)O3)cc1	T cruzi growth-1 118 | T cruzi growth-2 102 | T cruzi growth-3 103 | NIH3T3 tox 40 | NIH3T3 tox 2 43
COc1cccc(C#Cc2ccc3c(c2)O[C@H](CN(C)C)[C@H](C)CN([C@H](C)CO)S3(=O)=O)c1	none
CCCNC(=O)C[C@@H]1CC[C@H]2[C@@H](COC[C@@H](O)CN2C(=O)Nc2cccc(Cl)c2)O1	none (no result: T cruzi growth-1)
CN1c2ccc(-c3cccc(C#N)c3)cc2[C@H]2[C@H](CCN2S(=O)(=O)c2ccc(F)cc2)[C@@H]1CO	T cruzi growth-1 96.0 | T cruzi growth-2 102.4 | T cruzi growth-3 inactive | NIH3T3 tox inactive | NIH3T3 tox 2 inactive
COc1ccc(NC(=O)Nc2ccc3c(c2)CC(=O)N([C@H](C)CO)C[C@@H](C)[C@H](CN(C)Cc2ccc(-c4ccccc4)cc2)O3)cc1	none
C[C@H](CO)N1C[C@H](C)[C@H](CN(C)S(=O)(=O)c2ccccc2)OCCCC[C@H](C)Oc2ccc(NC(=O)Nc3ccc(F)cc3)cc2C1=O	T cruzi growth-1 109.2 | T cruzi growth-2 105.7 | T cruzi growth-3 inactive | NIH3T3 tox inactive | NIH3T3 tox 2 inconclusive
